# The full list was thinned out, with the strongest signals kept by preference.
# B1: CRT-1 (Homo sapiens), P27797 (protein)
# chain: MLLSVPLLLGLLGLAVAEPAVYFKEQFLDGDGWTSRWIESKHKSDFGKFVLSSGKFYGDEEKDKGLQTSQDARFYALSASFEPFSNKGQTLVVQFTVKHEQNIDCGGGYVKLFPNSLDQTDMHGDSEYNIMFGPDICGPGTKKVHVIFNYKGKNVLINKDIRCKDDEFTHLYTLIVRPDNTYEVKIDNSQVESGSLEDDWDFLPPKKIKDPDASKPEDWDERAKIDDPTDSKPEDWDKPEHIPDPDAKKPEDWDEEMDGEWEPPVIQNPEYKGEWKPRQIDNPDYKGTWIHPEIDNPEYSPDPSIYAYDNFGVLGLDLWQVKSGTIFDNFLITNDEAYAEEFGNETWGVTKAAEKQMKDKQDEEQRLKEEEEDKKRKEEEEAEDKEDDEDKDEDEEDEEDKEEDEEEDVPGQAKDEL
# Key:
# Test in all cases: glycan array binding signal (z-score within array); higher = stronger binding
# Settings in all cases: glycan notation: IUPAC condensed, linker removed
# [1] = biological target: Fuc(a1-2)Gal(b1-4)Fuc(a1-3)]GlcNAc(b1-2)Man(a1-3)[Fuc(a1-2)Gal(b1-4)[Fuc(a1-3)]GlcNAc(b1-2)Man(a1-6)]Man(b1-4)GlcNAc(b1-4)GlcNAc
# Outline: (§1)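 Glycan array binding is given as a within-array Z-score, which can be read as non-binding when negative. The arrays, 3228 of them, came from the Consortium for Functional Glycomics database and were retained only where the protein sequence was available. Z-scores were averaged across arrays of the same protein sequence at different concentrations or buffers and across linkers.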
# [2] = biological target: Fuc(a1-2)Gal(b1-4)GlcNAc(b1-3)[Fuc(a1-3)[Gal(b1-4)]GlcNAc(b1-6)]Gal(b1-4)Glc
# Outline: as §1
# [3] = biological target: Fuc(a1-2)Gal(b1-4)[Fuc(a1-3)]GlcNAc(b1-2)Man(a1-3)[Fuc(a1-2)Gal(b1-4)[Fuc(a1-3)]GlcNAc(b1-2)Man(a1-6)]Man(b1-4)GlcNAc(b1-4)GlcNAc
# Outline: as §1
# [4] = biological target: Fuc(a1-2)Gal6S(b1-3)GlcNAc6S
# Outline: as §1
# [5] = biological target: Fuc(a1-2)[Gal(a1-3)]Gal(b1-3)GlcNAc(b1-3)GalNAc
# Outline: as §1
# [6] = biological target: Fuc(a1-2)[Gal(a1-3)]Gal(b1-4)[Fuc(a1-3)]Glc
# Outline: as §1
# [7] = biological target: Fuc(a1-2)[GalNAc(a1-3)]Gal(b1-4)GlcNAc
# Outline: as §1
# [8] = biological target: Fuc(a1-2)[GalNAc(a1-3)]Gal(b1-4)GlcNAc(b1-2)Man(a1-3)[Fuc(a1-2)[GalNAc(a1-3)]Gal(b1-4)GlcNAc(b1-2)Man(a1-6)]Man(b1-4)GlcNAc(b1-4)GlcNAc
# Outline: as §1
# Fuc(a1-3)GlcNAc = biological target: Fuc(a1-3)GlcNAc
# Outline: as §1
# [9] = biological target: Fuc(a1-3)[Gal3S(b1-4)]GlcNAc
# Outline: as §1
# [10] = biological target: Fuc(a1-3)[Gal3S(b1-4)]GlcNAc6S
# Outline: as §1
# Gal(a1-3)Gal(b1-3)GlcNAc = biological target: Gal(a1-3)Gal(b1-3)GlcNAc
# Outline: as §1
# [11] = biological target: Gal(a1-3)Gal(b1-3)[Fuc(a1-4)]GlcNAc(b1-2)Man(a1-3)[Gal(a1-3)Gal(b1-3)[Fuc(a1-4)]GlcNAc(b1-2)Man(a1-6)]Man(b1-4)GlcNAc(b1-4)GlcNAc
# Outline: as §1
# [12] = biological target: Gal(a1-3)Gal(b1-4)GlcNAc(b1-2)Man
# Outline: as §1
# [13] = biological target: Gal(a1-3)[Gal(a1-4)]Gal(b1-4)GlcNAc
# Outline: as §1
# [14] = biological target: Gal(a1-4)Gal(b1-4)GlcNAc(b1-2)Man(a1-3)[Gal(a1-4)Gal(b1-4)GlcNAc(b1-2)Man(a1-6)]Man(b1-4)GlcNAc(b1-4)GlcNAc
# Outline: as §1
# Gal(b1-3)GlcNAc = biological target: Gal(b1-3)GlcNAc
# Outline: as §1
# [15] = biological target: Gal(b1-3)GlcNAc(b1-2)Man(a1-3)[Gal(b1-3)GlcNAc(b1-2)Man(a1-6)]Man(b1-4)GlcNAc(b1-4)[Fuc(a1-6)]GlcNAc
# Outline: as §1
# Gal(b1-3)GlcNAc6S = biological target: Gal(b1-3)GlcNAc6S
# Outline: as §1
# [16] = biological target: Gal(b1-3)[Fuc(a1-4)]GlcNAc(b1-2)Man(a1-3)[Gal(b1-3)[Fuc(a1-4)]GlcNAc(b1-2)Man(a1-6)]Man(b1-4)GlcNAc(b1-4)GlcNAc
# Outline: as §1
# Gal(b1-4)Gal = biological target: Gal(b1-4)Gal
# Outline: as §1
# [17] = biological target: Gal(b1-4)GlcNAc(b1-3)Gal(b1-3)GlcNAc
# Outline: as §1
# [18] = biological target: Gal(b1-4)GlcNAc(b1-3)Gal(b1-4)GlcNAc(b1-3)Gal(b1-4)GlcNAc(b1-3)Gal(b1-4)GlcNAc(b1-2)Man(a1-3)[Gal(b1-4)GlcNAc(b1-3)Gal(b1-4)GlcNAc(b1-3)Gal(b1-4)GlcNAc(b1-3)Gal(b1-4)GlcNAc(b1-2)Man(a1-6)]Man(b1-4)GlcNAc(b1-4)[Fuc(a1-6)]GlcNAc
# Outline: as §1
# [19] = biological target: Gal(b1-4)GlcNAc(b1-3)Gal(b1-4)GlcNAc(b1-3)Gal(b1-4)GlcNAc(b1-3)Gal(b1-4)GlcNAc(b1-3)Gal(b1-4)GlcNAc(b1-2)Man(a1-3)[Gal(b1-4)GlcNAc(b1-3)Gal(b1-4)GlcNAc(b1-3)Gal(b1-4)GlcNAc(b1-3)Gal(b1-4)GlcNAc(b1-3)Gal(b1-4)GlcNAc(b1-2)Man(a1-6)]Man(b1-4)GlcNAc(b1-4)GlcNAc
# Outline: as §1
# [20] = biological target: Gal(b1-4)GlcNAc(b1-3)[Gal(b1-4)GlcNAc(b1-6)]Gal(b1-4)GlcNAc
# Outline: as §1
# [21] = biological target: Gal(b1-4)GlcNAc(b1-3)[Gal(b1-4)GlcNAc(b1-6)]GalNAc
# Outline: as §1
binder,measurement,setting,value
B1,glycan array binding signal (z-score),[1],1.49
same,glycan array binding signal (z-score),[2],0.038
same,glycan array binding signal (z-score),[3],2.15
same,glycan array binding signal (z-score),[4],0.305
same,glycan array binding signal (z-score),[5],-0.073
same,glycan array binding signal (z-score),[6],-0.424
same,glycan array binding signal (z-score),[7],-0.467
same,glycan array binding signal (z-score),[8],0.117
same,glycan array binding signal (z-score),Fuc(a1-3)GlcNAc,2.63
same,glycan array binding signal (z-score),[9],0.572
same,glycan array binding signal (z-score),[10],0.146
same,glycan array binding signal (z-score),Gal(a1-3)Gal(b1-3)GlcNAc,-0.43
same,glycan array binding signal (z-score),[11],0.078
same,glycan array binding signal (z-score),[12],-0.279
same,glycan array binding signal (z-score),[13],0.255
same,glycan array binding signal (z-score),[14],-0.021
same,glycan array binding signal (z-score),Gal(b1-3)GlcNAc,-0.063
same,glycan array binding signal (z-score),[15],0.223
same,glycan array binding signal (z-score),Gal(b1-3)GlcNAc6S,0.611
same,glycan array binding signal (z-score),[16],2.33
same,glycan array binding signal (z-score),Gal(b1-4)Gal,-0.253
same,glycan array binding signal (z-score),[17],-0.342
same,glycan array binding signal (z-score),[18],1.79
same,glycan array binding signal (z-score),[19],1.75
same,glycan array binding signal (z-score),[20],0.487
same,glycan array binding signal (z-score),[21],-0.095

# Source: the supplement of paper PMC8728848
